This note sets out measurements from PubChem BioAssay AID1626 (SRMLSC, 2009).

Screen size: about 220,000 compounds; about 2,000 (0.91%) were called active. Inconclusive results (about 2%) are left out. The list is a sample of the results. Entries with a potency or affinity are not part of this list. Unmarked numbers belong to inactive results. Rule as the data show it: inconclusive = inhibition above about 80% without an active follow-up result; inactive = below that; test concentration not stated here.

This assay can be described thus: M. tuberculosis H37Rv growth inhibitors, H37Rv strain (AID 1626).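 Also: bacteria incubated seven days before Alamar blue readout; 0% = bacteria only wells and 100% = bacteria with antibiotic wells.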 To be noted: stronger effect = higher value, concentration not given here.
As usually defined, the inhibition is the relative decrease from the control value, in per cent. With `Cc1ccc(NC(=S)N(CCN2CCOCC2)Cc2cc3cc4c(cc3[nH]c2=O)OCCO4)cc1`, the inhibition was 2.46%. Next, `NC(=S)Nc1cnc2ccccc2c1`: 0.46%; `CCN(CC)C(=O)Nc1cnc2ccccc2c1`: 63.2%; `Cn1c(NCc2c(O)ccc3ccccc23)nc2ccccc21`: 6.55%. Next, `COc1cccc(CNc2ncc(Br)cc2Br)c1O`: -8.94%; `COc1cccc(CNc2cccc3cccnc23)c1O`: 6.53%. In the case of `Oc1ccc2ccccc2c1CNn1cnnc1`, the inhibition was 1.43%. Next, `Cc1nc(SCC(=O)Nc2cccc(Cl)c2)n[nH]1`: -3.06%.

`O=C1CCC/C(=N\NC(=O)c2ccc(COc3ccccc3-c3ccccc3)cc2)C1`: the inhibition is 4.62%. In the case of `Cc1cccc(N2CC(C(=O)OCC(=O)c3ccc(OC(=O)c4cccs4)cc3)CC2=O)c1C` (stereo not drawn), the inhibition is 1.47%. Next, `CN(CCOC(=O)c1ccc2c(c1)OCO2)C(C)(C)C`: -1.44%.

Turning to `CC1=CC2=NC(=O)/C(=C\c3cccn3CCOc3cc(C)ccc3C)C(=N)N2O1`, the inhibition was 12.3%. With `O=C(CCc1ccccc1)N1N=C(c2ccncc2)CC1(O)C(F)(F)F` (stereo not drawn), the inhibition was -7.97%. The same measure for `O=C(NCCN1CCCCC1)Nc1ccc(F)c(Cl)c1`: -6.79%; for `Cc1ccc(N=Nc2c(C)[nH]n(C(N)=S)c2=O)cc1`: -3.59%; for `Cc1[nH]n(C)c(=O)c1N=Nc1ccc(S(C)(=O)=O)cc1`: -6.82%. In the case of `COc1ccc(-c2nnc(SCC(=O)NC(C)C)n2CC2CCCO2)cc1OC` (stereo not drawn), the inhibition was -10.3%.

For the molecule `COc1ccc(C2/C=C\CN(C(=O)Oc3ccc(C(F)(F)F)cc3)CC(=O)N2Cc2ccc(F)cc2)cc1` (stereo not drawn), the inhibition is 2.36%. Next, `COc1ccc(C2/C=C\CN(C(=O)Nc3ccccc3)CC(=O)N2Cc2ccc(F)cc2)cc1` (stereo not drawn): -8.73%. The same measure for `COc1ccc(NC(=O)C(=O)NCCCn2ccnc2)cc1`: -13.8%; for `O=C(Nc1csc([N+](=O)[O-])c1)Nc1ccccc1Cl`: 76.8%. The same measure for `O=C(Nc1csc([N+](=O)[O-])c1)Nc1c(Cl)cccc1Cl`: 0.45%; for `O=C(CN(CCc1ccccc1)S(=O)(=O)c1ccc(Br)cc1)N/N=C/c1ccccc1C(=O)O`: 1.98%; for `COc1ccc(-n2nc(C(N)=O)c(O)cc2=O)cc1`: -4.24%. In the case of `COc1ccccc1CNC(=O)CN1C(=O)CSc2ccc(S(=O)(=O)N3CCCC3)cc21`, the inhibition is -3.73%. Next, `CCOC(=O)c1ccc(N2C(=O)c3n[nH]c(C)c3C2c2ccco2)cc1` (stereo not drawn): 0.01%; `CCOC(=O)c1ccc(N2C(=O)c3n[nH]c(C)c3C2c2ccccc2)cc1` (stereo not drawn): -3.14%. On to `Cc1[nH]c2ccc(F)cc2c1CCN(Cc1cccnc1)C(=S)Nc1ccccc1`, for which the inhibition was -0.56%. Next, `CCCCCCCN1C2=NCCN2c2ccccc21`: -5.76%. The same measure for `CCCCC1=CC2=CC(=O)C(C)(OC(=O)CC)C(=O)C2=CN1CCN1CCOCC1` (stereo not drawn): 2.28%; for `Cc1ccc(C2C(C#N)=C(N)OC3=C2C(=O)CC(C)(C)C3)s1` (stereo not drawn): 2.18%; for `CC1(C)CC(=O)C2=C(C1)OC(N)=C([N+](=O)[O-])C2c1cccs1` (stereo not drawn): 3.66%. Next, `O=C1/C(=C/c2ccccc2Cl)N2CCC1CC2`: 7.2%; `Cc1ccc2c(c1)C(c1ccncc1)=NNC(c1ccc(F)cc1)=N2`: 5.08%; `COc1ccc(-c2ccc(OC)c([C@H]3[C@@H]4C=CCC[C@@]4(C)C(=O)N3Cc3ccccc3)c2)cc1OC`: 10.5%. Regarding `COc1ccc(-c2ccc([C@H]3[C@@H]4C=CCC[C@@]4(C)C(=O)N3Cc3ccccc3)c(F)c2)cc1`, the inhibition is 21.9%. For the molecule `O=C(CCn1c(=O)oc2ccccc21)N(Cc1ccccc1)c1ccccc1`, the inhibition is -1.76%. As to `Cc1nc2c(cnn2-c2ccccc2)c(=O)n1/N=C/c1ccccc1`, the inhibition is 3.66%. Next, `COc1ccc(C(=O)Cc2nnc(C)s2)c(OC)c1`: -1.08%. The same measure for `Cc1[nH]c2ccccc2c1-c1csc(NC(=O)CN2CCOCC2)n1`: 1.74%; for `O=C(COC(=O)c1cc(-c2ccccc2)nc2ccccc12)Nc1ccc2c(c1)OCO2`: -6.74%; for `O=C(COC(=O)c1c2c(nc3ccccc13)CCCC2)Nc1ccc2c(c1)OCO2`: 4.85%. Next, `COc1ccc(S(=O)(=O)N2CCCCCC2)cc1C(=O)OC(C)C(N)=O` (stereo not drawn): -6.24%; `CCN(CCCNC(=O)C1CCCN(S(=O)(=O)c2cnc[nH]2)C1)c1ccccc1` (stereo not drawn): -7.75%. `COc1ccc(C)cc1NC(=O)C(OC(=O)C1CC1)c1ccccc1` (stereo not drawn): the inhibition was 0.31%. Turning to `O=C(COC(=O)c1ccccc1)Nc1ccc(Cl)cn1`, the inhibition was -1.7%. Next, `COc1ccc(C(=O)OCC(=O)Nc2ccc(Cl)cn2)cc1`: -2.66%.

For the molecule `O=C(CCN1C(=O)S/C(=C\c2cccs2)C1=O)NC1=NCCS1`, the inhibition is -3.39%.

Turning to `Nc1nc(CN2CCCCCC2)nc(Nc2ccccc2)n1`, the inhibition was 0.64%. Next, `CCOc1ccc(NC(=O)CCN2CCN(c3ccccc3OC)CC2)cc1`: 7.58%. The same measure for `COc1cc(NC(=O)CCN2CCN(c3ccccc3F)CC2)cc(OC)c1`: -9.84%; for `Nc1nc(CN2CCN(c3ccccc3F)CC2)nc(Nc2ccccc2)n1`: 55.9%; for `Nc1nc(CN2CCN(Cc3ccccc3)CC2)nc(Nc2ccccc2)n1`: -0.83%. In the case of `COc1ccc(Nc2nc(N)nc(COc3ccc(OC)cc3)n2)cc1`, the inhibition was 3.88%. The same measure for `COc1ccc(Nc2nc(N)nc(CCl)n2)cc1`: 63.6%; for `CCOC(=O)N1CCN(Cc2nc(N)nc(Nc3ccc(OCC)cc3)n2)CC1`: -0.7%; for `Cc1cc(Nc2ccc(C)c(Br)c2)n2nc(C)nc2n1`: -3.51%. The same measure for `Cc1cccn2c(=O)c(/C=N/O)c(Nc3ccccc3F)nc12`: -2.23%.

On to `CCOC(=O)c1cccc(NC(=O)CN(c2ccc(C)cc2)S(=O)(=O)c2c(C)n[nH]c2C)c1`, for which the inhibition was -3.83%. The same measure for `COc1cccc(Nc2nc(N)nc(CCl)n2)c1`: 75.6%; for `Cc1ccc(Nc2nc(N)nc(CCl)n2)cc1`: 73.8%; for `Cc1ccc(SCc2nc(-c3ccccn3)no2)cc1`: 11.6%.

As for `COc1ccccc1-c1nc(-c2ccccn2)no1`, the inhibition is 0.6%. Next, `CCOC(=O)CSc1nc(-c2ccccn2)ncc1OC`: 10.3%; `COc1cccc(-c2nc(-c3ccccn3)no2)c1OC`: -1.55%. The same measure for `COc1ccc(Sc2cc(C(F)(F)F)nc(-c3ccccn3)n2)cc1`: 4.59%; for `COc1cnc(-c2ccccc2)nc1Sc1ccccc1`: -2.28%. The same measure for `COc1cnc(N(C)C)nc1Sc1ccc(Cl)cc1`: -2.94%; for `FC(F)(F)c1cc(Sc2ccccc2)nc(-c2ccccn2)n1`: 4.07%.

As for `c1ccc2c(N3CCCCC3)nnc(N3CCCCC3)c2c1`, the inhibition is -2.8%. The same measure for `Cc1nc(-c2ccccc2)sc1C1(C)CC(c2ccc(C#N)cc2)=NO1` (stereo not drawn): -5.09%. Next, `Cc1cnc(C(=O)OCC(=O)Nc2cc(Cl)cc(Cl)c2)cn1`: -2.03%; `CC(=O)N1CCC2(CC1)CC(=O)c1cc(OCC(=O)NCc3ccc(C)cc3)ccc1O2`: 4.89%.

Consider `CCOc1ccc(Cc2noc3c2C(=O)CC(C)(C)C3)cc1OCC`, for which the inhibition was 5.77%. Next, `O=C(CNc1cc(S(=O)(=O)N2CCCC2)ccc1OCC(F)(F)F)Nc1cc(Cl)cc(Cl)c1`: 0.25%. `CCC12CN3CCN(CC(C3)C1O)C2` (stereo not drawn): the inhibition was -8.91%. With `CCOC(=O)C(NC(=O)CC(C)C)(Nc1sc(C)c(CC)c1C#N)C(F)(F)F` (stereo not drawn), the inhibition was -1.9%. The same measure for `OC(CNCc1cccc(Cl)c1)c1ccccc1` (stereo not drawn): 6.44%; for `NCC(c1ccccc1)c1c[nH]c2ccccc12` (stereo not drawn): -2.1%; for `COc1ccc(C2=NCCn3cccc32)c(OC)c1`: 4.72%. As for `Cc1ccn2c(NC3CCCC3)c(-c3cccs3)nc2c1`, the inhibition was -6.97%. With `Cc1ccn2c(Nc3ccc4c(c3)OCO4)c(-c3ccccn3)nc2c1`, the inhibition is 12.5%.

Regarding `Cc1ccc(Nc2c(-c3ccccc3)nc3cnccn23)cc1`, the inhibition was 3.65%. Next, `Cc1ccn2c(Nc3ccccc3C)c(-c3ccncc3)nc2c1`: -1.59%; `Cc1ccc(-c2nc3ncccn3c2Nc2ccccc2C)o1`: 10.9%; `Cc1ccn2c(NC3CCCC3)c(-c3ccncc3)nc2c1`: -0.8%. The same measure for `Cc1ccn2c(Nc3ccccc3C)c(-c3cccnc3)nc2c1`: 3.46%; for `Cc1ccccc1Nc1c(-c2cccnc2)nc2ccccn12`: 3.53%.

With `CCOc1ccccc1NC(=O)CN1C(=O)COc2ccc(Cl)cc21`, the inhibition was -3.19%. Next, `Cc1cc(CNC(=O)Cn2nc(C)c([N+](=O)[O-])c2C)c2ccccc2n1`: -7.05%. With `Oc1cccnc1CCc1ccccc1`, the inhibition is -10.6%. The same measure for `CCOC(=O)c1sc(NC(=O)c2ccc(C)o2)nc1C`: 2.75%; for `CCCn1nnc(NC(=O)c2cccnc2Cl)n1`: 7.01%; for `Cc1cc(NC(=O)CSc2nc(C3CCCCC3)nc3ccccc23)no1`: 7.18%. The same measure for `Nc1c(-c2ccccc2)cnc2cc(-c3ccccc3)nn12`: 4.02%; for `Cc1ccc(-c2nc3cnccn3c2Nc2ccccc2)o1`: 9.96%. Next, `Cc1ccn2c(NCc3ccccc3)c(-c3cccs3)nc2c1`: 6.23%; `CCOc1ccccc1NC(=O)NC1(C(=O)N2CCOCC2)CCCCC1`: -10.7%.
